# How the values were obtained:
# [1] = system: Tyrosine-protein kinase ABL1 (Homo sapiens), P00519 [T315I]; conditions: at 1 µM
# [2] = system: Tyrosine-protein kinase ABL1 (Homo sapiens), P00519 [Y253F]; conditions: at 0.1 µM
# [3] = system: Tyrosine-protein kinase ABL1 (Homo sapiens), P00519 [Y253F]; conditions: at 1 µM
# [4] = target: Tyrosine-protein kinase ABL1 (Homo sapiens) (UniProt P00519); conditions: at 0.1 µM
# [5] = target: Tyrosine-protein kinase ABL1 (Homo sapiens) (UniProt P00519); conditions: at 1 µM
# [6] = target: ALK tyrosine kinase receptor (Homo sapiens) (UniProt Q9UM73); conditions: at 0.1 µM
# [7] = target: ALK tyrosine kinase receptor (Homo sapiens) (UniProt Q9UM73); conditions: at 1 µM
# [8] = target: Tyrosine-protein kinase ABL2 (Homo sapiens) (UniProt P42684); conditions: at 0.1 µM
# [9] = target: Tyrosine-protein kinase ABL2 (Homo sapiens) (UniProt P42684); conditions: at 1 µM
# [10] = target: Tyrosine-protein kinase receptor UFO (Homo sapiens) (UniProt P30530); conditions: at 0.1 µM
# [11] = target: Tyrosine-protein kinase receptor UFO (Homo sapiens) (UniProt P30530); conditions: at 1 µM
# [12] = target: Tyrosine-protein kinase Blk (Homo sapiens) (UniProt P51451); conditions: at 0.1 µM
# [13] = target: Tyrosine-protein kinase Blk (Homo sapiens) (UniProt P51451); conditions: at 1 µM
# [14] = target: T1, Cytoplasmic tyrosine-protein kinase BMX (Homo sapiens) (UniProt P51813); conditions: at 0.1 µM
# T1 sequence (whole entry): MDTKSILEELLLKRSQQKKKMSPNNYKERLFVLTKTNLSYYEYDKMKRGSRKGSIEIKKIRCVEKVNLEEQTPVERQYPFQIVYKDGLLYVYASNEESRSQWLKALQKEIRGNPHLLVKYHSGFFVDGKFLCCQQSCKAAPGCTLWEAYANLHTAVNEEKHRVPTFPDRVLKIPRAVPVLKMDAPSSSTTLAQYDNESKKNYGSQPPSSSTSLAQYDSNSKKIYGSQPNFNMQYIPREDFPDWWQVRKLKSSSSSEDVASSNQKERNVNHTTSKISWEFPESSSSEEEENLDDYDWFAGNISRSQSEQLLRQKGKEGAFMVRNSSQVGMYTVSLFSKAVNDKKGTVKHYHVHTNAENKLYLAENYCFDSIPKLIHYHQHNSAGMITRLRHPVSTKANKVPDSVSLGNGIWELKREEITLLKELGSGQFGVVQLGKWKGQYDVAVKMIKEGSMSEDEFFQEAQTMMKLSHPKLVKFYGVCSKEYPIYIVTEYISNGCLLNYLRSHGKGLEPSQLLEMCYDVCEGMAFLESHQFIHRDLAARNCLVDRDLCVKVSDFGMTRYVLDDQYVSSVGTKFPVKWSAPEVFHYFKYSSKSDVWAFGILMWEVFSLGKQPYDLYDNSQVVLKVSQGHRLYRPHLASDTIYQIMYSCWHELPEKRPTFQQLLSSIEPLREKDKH
# [15] = target: T1, Cytoplasmic tyrosine-protein kinase BMX (Homo sapiens); conditions: at 1 µM
# [16] = target: Protein-tyrosine kinase 6 (Homo sapiens) (UniProt Q13882); conditions: at 0.1 µM
# [17] = target: Protein-tyrosine kinase 6 (Homo sapiens) (UniProt Q13882); conditions: at 1 µM
# [18] = target: Tyrosine-protein kinase BTK (Homo sapiens) (UniProt Q06187); conditions: at 0.1 µM
# [19] = target: Tyrosine-protein kinase BTK (Homo sapiens) (UniProt Q06187); conditions: at 1 µM
# [20] = target: Tyrosine-protein kinase CSK (Homo sapiens) (UniProt P41240); conditions: at 0.1 µM;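 further: value given is the averaged percent inhibition of CSK kinase activity, from the GSK PKIS kinase inhibitor set screening panel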
# Sequence of Tyrosine-protein kinase CSK (Homo sapiens) (P41240 2-450 limits assumed): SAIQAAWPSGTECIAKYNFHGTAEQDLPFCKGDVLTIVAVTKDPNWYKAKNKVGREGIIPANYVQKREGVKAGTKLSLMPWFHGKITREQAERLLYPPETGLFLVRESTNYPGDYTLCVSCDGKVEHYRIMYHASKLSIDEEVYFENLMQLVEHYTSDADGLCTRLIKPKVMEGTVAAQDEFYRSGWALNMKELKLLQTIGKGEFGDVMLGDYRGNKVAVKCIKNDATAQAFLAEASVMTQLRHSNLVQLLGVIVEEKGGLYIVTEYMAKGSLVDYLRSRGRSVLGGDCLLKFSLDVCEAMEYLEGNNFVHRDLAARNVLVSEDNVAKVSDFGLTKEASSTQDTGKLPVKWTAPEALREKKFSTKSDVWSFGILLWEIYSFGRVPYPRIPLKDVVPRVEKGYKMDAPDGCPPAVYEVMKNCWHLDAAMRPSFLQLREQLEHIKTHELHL
# Sequence of Tyrosine-protein kinase receptor UFO (Homo sapiens) (P30530 whole entry): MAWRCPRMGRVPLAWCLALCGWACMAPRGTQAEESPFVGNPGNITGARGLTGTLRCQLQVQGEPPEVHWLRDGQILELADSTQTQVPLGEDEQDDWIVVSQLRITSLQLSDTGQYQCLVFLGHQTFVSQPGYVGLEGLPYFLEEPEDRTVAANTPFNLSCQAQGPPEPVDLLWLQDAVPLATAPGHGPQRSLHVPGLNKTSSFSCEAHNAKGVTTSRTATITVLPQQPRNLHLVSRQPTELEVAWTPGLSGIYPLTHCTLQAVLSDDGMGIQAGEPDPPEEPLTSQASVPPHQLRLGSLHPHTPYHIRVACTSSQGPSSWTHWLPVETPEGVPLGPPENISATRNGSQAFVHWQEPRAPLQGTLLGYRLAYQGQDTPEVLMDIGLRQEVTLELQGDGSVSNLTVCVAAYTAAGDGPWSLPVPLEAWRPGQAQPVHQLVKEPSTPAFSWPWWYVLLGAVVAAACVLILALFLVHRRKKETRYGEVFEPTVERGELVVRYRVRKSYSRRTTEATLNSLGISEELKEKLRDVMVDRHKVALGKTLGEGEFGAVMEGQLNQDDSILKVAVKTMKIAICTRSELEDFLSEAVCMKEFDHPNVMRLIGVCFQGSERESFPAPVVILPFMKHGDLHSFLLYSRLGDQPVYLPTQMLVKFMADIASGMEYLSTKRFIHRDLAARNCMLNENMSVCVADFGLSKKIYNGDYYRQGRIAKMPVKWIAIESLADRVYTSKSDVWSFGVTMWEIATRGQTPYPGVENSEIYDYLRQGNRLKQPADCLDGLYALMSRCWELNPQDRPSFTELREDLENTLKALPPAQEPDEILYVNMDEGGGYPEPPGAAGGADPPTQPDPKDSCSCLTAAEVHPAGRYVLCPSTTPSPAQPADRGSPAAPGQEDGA
# Sequence of Tyrosine-protein kinase ABL2 (Homo sapiens) (P42684 whole entry): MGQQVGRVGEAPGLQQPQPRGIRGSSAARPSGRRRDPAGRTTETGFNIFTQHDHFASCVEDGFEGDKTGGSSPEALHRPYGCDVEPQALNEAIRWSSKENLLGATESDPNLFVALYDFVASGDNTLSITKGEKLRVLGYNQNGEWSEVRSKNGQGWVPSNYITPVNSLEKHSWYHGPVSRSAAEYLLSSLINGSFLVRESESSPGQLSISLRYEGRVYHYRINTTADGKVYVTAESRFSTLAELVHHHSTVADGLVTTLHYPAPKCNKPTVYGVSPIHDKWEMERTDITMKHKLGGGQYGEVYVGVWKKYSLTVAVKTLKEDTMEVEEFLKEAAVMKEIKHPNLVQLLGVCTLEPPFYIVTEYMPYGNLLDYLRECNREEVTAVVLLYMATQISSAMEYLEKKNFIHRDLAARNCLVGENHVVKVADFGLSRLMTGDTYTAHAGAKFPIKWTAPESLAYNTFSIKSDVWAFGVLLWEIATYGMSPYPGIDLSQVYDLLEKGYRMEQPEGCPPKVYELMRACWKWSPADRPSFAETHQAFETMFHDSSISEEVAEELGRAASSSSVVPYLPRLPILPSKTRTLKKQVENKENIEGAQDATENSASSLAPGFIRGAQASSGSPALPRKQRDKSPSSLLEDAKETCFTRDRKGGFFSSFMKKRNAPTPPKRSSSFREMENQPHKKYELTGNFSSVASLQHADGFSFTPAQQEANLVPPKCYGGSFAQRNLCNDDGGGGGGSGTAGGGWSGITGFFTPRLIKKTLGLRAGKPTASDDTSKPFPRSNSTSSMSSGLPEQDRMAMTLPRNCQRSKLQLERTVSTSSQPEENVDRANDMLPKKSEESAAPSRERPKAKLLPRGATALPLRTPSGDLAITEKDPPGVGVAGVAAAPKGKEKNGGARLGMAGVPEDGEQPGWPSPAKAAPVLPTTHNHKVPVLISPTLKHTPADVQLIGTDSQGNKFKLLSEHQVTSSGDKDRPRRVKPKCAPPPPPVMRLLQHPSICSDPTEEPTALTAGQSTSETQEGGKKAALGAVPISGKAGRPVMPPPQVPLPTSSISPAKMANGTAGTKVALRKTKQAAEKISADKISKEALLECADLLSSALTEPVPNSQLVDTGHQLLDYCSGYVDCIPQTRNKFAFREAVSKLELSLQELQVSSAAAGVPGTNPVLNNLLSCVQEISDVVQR
# Sequence of Tyrosine-protein kinase BTK (Homo sapiens) (Q06187 whole entry): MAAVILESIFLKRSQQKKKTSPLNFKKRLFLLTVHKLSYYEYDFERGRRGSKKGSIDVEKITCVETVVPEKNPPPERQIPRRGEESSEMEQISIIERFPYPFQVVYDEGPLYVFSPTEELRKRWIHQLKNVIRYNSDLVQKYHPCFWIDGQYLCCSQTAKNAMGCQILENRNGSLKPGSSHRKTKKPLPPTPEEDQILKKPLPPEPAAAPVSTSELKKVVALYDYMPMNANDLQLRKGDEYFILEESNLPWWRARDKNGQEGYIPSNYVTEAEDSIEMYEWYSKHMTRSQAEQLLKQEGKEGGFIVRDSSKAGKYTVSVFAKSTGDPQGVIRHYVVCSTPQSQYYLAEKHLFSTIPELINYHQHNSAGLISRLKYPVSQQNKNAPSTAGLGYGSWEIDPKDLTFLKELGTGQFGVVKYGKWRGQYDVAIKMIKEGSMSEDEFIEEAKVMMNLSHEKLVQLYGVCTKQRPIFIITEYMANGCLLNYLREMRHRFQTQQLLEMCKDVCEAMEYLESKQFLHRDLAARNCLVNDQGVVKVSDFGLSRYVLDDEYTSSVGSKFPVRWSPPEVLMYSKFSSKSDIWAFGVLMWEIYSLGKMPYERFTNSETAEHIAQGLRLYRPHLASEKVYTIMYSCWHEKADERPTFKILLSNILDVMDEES
# Sequence of Protein-tyrosine kinase 6 (Homo sapiens) (Q13882 whole entry, looked up): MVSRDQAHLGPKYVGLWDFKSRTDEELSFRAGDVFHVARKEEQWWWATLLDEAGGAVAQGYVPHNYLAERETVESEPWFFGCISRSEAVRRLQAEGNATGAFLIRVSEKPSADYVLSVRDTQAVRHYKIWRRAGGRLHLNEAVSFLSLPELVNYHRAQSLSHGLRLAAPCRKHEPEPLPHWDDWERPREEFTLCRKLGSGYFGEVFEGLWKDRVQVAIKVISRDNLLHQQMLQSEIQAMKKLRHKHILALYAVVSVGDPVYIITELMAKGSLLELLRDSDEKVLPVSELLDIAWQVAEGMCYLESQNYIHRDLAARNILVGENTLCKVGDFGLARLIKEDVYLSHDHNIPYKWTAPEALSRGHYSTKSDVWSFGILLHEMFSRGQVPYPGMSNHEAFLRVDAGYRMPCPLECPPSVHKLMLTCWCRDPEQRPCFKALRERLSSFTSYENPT
# Sequence of Tyrosine-protein kinase Blk (Homo sapiens) (P51451 2-505 limits assumed): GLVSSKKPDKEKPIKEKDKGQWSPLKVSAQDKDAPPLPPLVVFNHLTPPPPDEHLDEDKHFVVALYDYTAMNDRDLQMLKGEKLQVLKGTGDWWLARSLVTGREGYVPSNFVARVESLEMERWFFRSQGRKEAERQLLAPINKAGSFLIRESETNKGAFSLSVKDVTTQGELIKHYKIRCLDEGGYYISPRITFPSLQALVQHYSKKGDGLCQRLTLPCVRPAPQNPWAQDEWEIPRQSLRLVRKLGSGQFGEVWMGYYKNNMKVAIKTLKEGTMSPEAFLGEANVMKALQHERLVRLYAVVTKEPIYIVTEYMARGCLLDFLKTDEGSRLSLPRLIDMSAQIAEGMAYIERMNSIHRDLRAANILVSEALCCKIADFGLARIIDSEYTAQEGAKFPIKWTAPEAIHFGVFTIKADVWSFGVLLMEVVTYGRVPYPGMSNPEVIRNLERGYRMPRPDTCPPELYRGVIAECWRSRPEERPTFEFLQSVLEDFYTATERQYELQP
Structure (SMILES),inhibition [1] [%],inhibition [2] [%],inhibition [3] [%],inhibition [4] [%],inhibition [5] [%],inhibition [6] [%],inhibition [7] [%],inhibition [8] [%],inhibition [9] [%],inhibition [10] [%],inhibition [11] [%],inhibition [12] [%],inhibition [13] [%],inhibition [14] [%],inhibition [15] [%],inhibition [16] [%],inhibition [17] [%],inhibition [18] [%],inhibition [19] [%],inhibition [20] [%]
CN(c1ccc(NC(=O)Nc2c(Cl)cccc2Cl)cc1)c1ccnc(Nc2cccc(CS(C)(=O)=O)c2)n1,73.2,19.4,56.2,16.9,53.1,1.74,4.6,25.1,55.1,4.33,28.6,37.2,75,47.1,73.5,10.8,44,18.8,26.5,10.6
CN(C)CCOc1ccc(-c2cc(-c3ccc4c(c3)CCC4=NO)c(-c3ccncc3)o2)cc1,19.4,2.44,22.1,2.01,20.3,-1.95,-0.08,2.43,18.6,1.32,2.27,-0.19,6.21,-1.43,1.43,1.76,15,0.42,2.57,-2.53
COc1cccc(/C=N/Nc2ncnc3c2cnn3-c2cccc(OC)c2)c1,10.4,11.1,49.7,6.38,27.4,1.22,2.63,2.78,15.2,-6.24,-4.88,1.56,4.98,2.16,5.64,2.5,5.61,-0.27,-1.35,2.79
Fc1ccc(-c2ncn(CCCN3CCOCC3)c2-c2ccncc2)cc1,-0.98,-0.87,0.03,1.14,0.89,1.45,-0.45,1.71,5.07,-0.1,1.84,-0.04,1.04,1.9,-0.36,-4.64,-0.48,-0.91,2.71,-2.06
COc1ccc(C2=C(N3CCc4ccccc43)C(=O)NC2=O)cc1,6.11,5.42,3.01,5.83,9.91,1.29,5.62,6.76,12.3,-5.65,-4.91,3.71,2.94,-1.14,5.15,6,5.72,1.91,0.84,7.99
Fc1ccc(-c2ncn(C3CCNCC3)c2-c2ccnc(Oc3ccc(Oc4ccccc4)cc3)n2)cc1,1.98,1.99,2.86,3.87,2.97,4.84,4.48,2.96,3.58,-7.4,-7.71,3.8,3.79,3.11,6.45,1.09,1.93,-2.01,0.33,0.47
CN(C)CCCNc1nccc(-c2c(-c3ccc(F)cc3)nn3cc(C(F)(F)F)ccc23)n1,2.66,3.93,6.04,2.04,11.2,-2.64,-0.07,2.2,6.34,-2.11,3.68,-1.5,-0.77,-2.3,3.77,2.2,4.39,-3.09,-2.3,2.44
COc1cc2ncn(-c3cc(OCCc4ccccc4)c(C(N)=O)s3)c2cc1OC,8.39,3.32,9.56,2.3,13.7,1.95,5.89,2.26,8.26,-5.54,-2.35,1.59,6.17,-0.54,3.43,-0.83,4.33,1.12,0.02,2.97
COc1cccc(-n2cnc3c(N/N=C/c4ccncc4)ncnc32)c1,28.5,44.6,85.3,29,72.2,-1.9,-4.64,12.7,59.5,3.99,-2.08,-0.3,15.8,-0.75,16.1,0.43,15.2,-2.61,-2.79,1.91
CCS(=O)(=O)c1ccc(OC)c(Nc2ncc(-c3cccc(-c4ccccc4F)c3)o2)c1,18,60.6,91.4,13.7,77.8,1.79,4.33,7.9,65.1,0.9,2.28,8.74,55.5,-4.54,9.3,1.06,10.8,-0.93,3.93,0.57
COc1ccc2cc(-c3c(-c4ccncc4)nc(-c4ccc([S+](C)[O-])cc4C)n3C)ccc2c1 (stereo not given),54.5,1.98,16,2.56,15.7,-0.66,2.15,5.58,12.1,1.01,1.82,-0.17,4.39,0.28,0.8,24.7,81.2,-0.17,0.66,-0.71
O=C(Nc1n[nH]c2nc(-c3ccco3)ccc12)C1CC1,12.8,4.47,7.45,3.94,14,1.35,2.65,4.39,6.13,2.04,5.23,0.69,5.1,-0.85,1.83,2.56,1.59,0.36,0.7,0.84
CCS(=O)(=O)c1ccc(OC)c(Nc2ncc(-c3ccccc3Cl)o2)c1,11.7,5.95,33.3,2.99,29.3,0.79,5.19,4.89,24.5,-0.86,1.78,2.51,15.7,-1.76,3.11,-0.35,5.66,2.72,2.31,1.15
NC(=O)c1cc(-c2ccc(F)cc2)cc(-c2ccncc2)c1N,4.82,4.33,5.14,2.42,6.04,1.8,4.91,1.26,5.07,-7.77,-4.61,2.33,4.55,7.08,7.6,3.05,5.71,0.21,-0.9,0.77
O=C1Nc2ccc(I)cc2C1=Cc1cc(Br)c(O)c(Br)c1,2.95,1.68,5.83,5.59,6.33,3.04,4.7,4.07,6.48,-5.83,-7.49,1.48,3.74,2.64,7.27,3.26,6.68,-1.22,-0.86,-2.19
COc1cc(C)c(N(C)C(=O)CN(C)C)cc1Nc1nc(Nc2cccc(F)c2C(N)=O)c2cc[nH]c2n1,-0.05,2.02,1.33,0.32,0.22,22.4,69.9,-2.32,-3.83,-0.45,3.71,-3.28,-1.84,-1.82,2.46,0.54,1.53,-1.73,-2.02,1.1
Fc1ccc(-c2c(-c3ccncc3)nc3n2CCS3)cc1,3.81,2.69,5.48,-1.32,2.3,-2.59,-1.88,-2.22,2.07,-4.74,-2.08,-2.78,-0.74,1.44,0.74,4.76,4.76,-5.15,-4.99,3.65
COc1cc(N2CCN(C(C)C)CC2)ccc1Nc1nc(Nc2ccc(F)cc2C(=O)NC[C@@H](O)CO)c2cc[nH]c2n1,6.94,4.03,6.49,-1.73,0.53,82.6,69.5,-1.39,1.38,-4.74,7.75,-1.34,0.03,3.82,4.34,4.82,7.68,-2.66,-4.6,5.74
COc1cc2ncn(-c3cc(OCc4ccccc4C(F)(F)F)c(C(C)=O)s3)c2cc1OC,4.77,3.33,4.29,5.34,10.7,2.65,3.72,6.5,10.4,-3.01,-1.92,3.79,4.29,4.87,2.58,-3.46,3.98,1.17,1.75,0.53
FC(F)(F)c1cccc(Nc2nccc(-c3cnn4nc(-c5ccccc5)ccc34)n2)c1,1.88,-1.1,3.96,-0.03,5.59,1.89,1.6,3.3,3.79,-3.39,-4.33,0.07,-0.26,1.76,0.63,-1.81,2.26,0.03,-0.49,4.19
CCc1nccc2c1nc(-c1nonc1N)n2CC,-0.14,2.18,2.26,1.88,7.3,0.99,0.3,2.12,9.26,-0.45,2.17,0.44,1.64,-1.94,2.51,-3.14,-0.37,-0.56,0.41,1.3
CCC(=O)Nc1ccc(C)c(-c2ccc(C(=O)NCC3CC3)cc2)c1,3.61,2.81,3.14,2.28,2.9,1.63,2.14,0.38,3.75,-4.46,-3.83,1.71,3.32,1.57,3.88,4.7,5.22,-0.35,0.22,2.98
CN(C)c1ccc2c(c1)/C(=C/Nc1ccc(S(N)(=O)=O)cc1)C(=O)N2,18.4,4.7,18.7,2.76,21.3,1.86,8.32,2.83,4.52,0.79,14.8,2.29,33.2,-8.96,1.7,0.1,2.14,-1.88,-0.24,2.3
O=C1Nc2ccccc2/C1=C/Nc1ccc(-n2cncn2)cc1,17.2,3.13,13.1,1.87,13.5,1.97,11.8,3.58,7.69,-6.88,-3.55,3.13,19.7,6.8,4.54,3.56,6,0.25,-0.4,3.03
COc1cc2ncn(-c3cc(OCc4cccs4)c(C(N)=O)s3)c2cc1OC,59.6,9.05,41.8,3.87,42,-3.76,6.72,0.54,18.4,3.68,1.31,0.4,18.6,-4.41,3.5,2.12,7.01,-2.66,-0.98,4.25
NS(=O)(=O)c1ccc(N/N=C2\C(=O)Nc3ccc(C(=O)NCCCn4ccnc4)cc32)cc1,14.2,5.66,15.5,2.77,13.3,3.7,11.1,4.28,9.85,-2.66,3.27,2.75,12.2,10.2,8.26,4.87,6.65,-1.04,0.06,2.76
COc1ccc(-c2ccc3c(NC(=O)C4CC4)n[nH]c3n2)cc1,21.2,2.3,9.63,2.39,19.3,1.28,1.76,2.81,8.05,-1.95,-2.35,1.52,2.8,3.4,2.59,0.93,2.88,0.22,-0.23,0.42
